The record followed here is PubChem BioAssay AID434970 (Sanford-Burnham Center for Chemical Genomics, 2010).

The campaign covered roughly 11,000 compounds. About 310 (2.8%) were called active. The sample holds actives, similar compounds and a random draw of the others, so the mix is not that of the screen. Cut-off read from the data, not from the text of the source: active = activity change below about -85%; inactive = the rest.

In the assay the test system is intestinal alkaline phosphatase [Mus musculus]. The assay is described as follows: mouse intestinal phosphatase enzyme activation – biochemical, luminescence, single concentration, confirmation (AID 434970). The conditions noted are these: purified mouse IAP, CDP-Star luminescence, 30 min, at 10 µM; activation factor: measured here: IAP activation factor, stronger effect = higher value; activity change, negative = activation: stronger effect = lower value.
Regarding `COC(=O)c1ccc(CNC(=O)Cn2cnc3c(NCc4ccccc4)ncnc32)cc1`, the activation factor was 0.989 and the activity change, negative = activation is 1.05% (inactive).
As for `Cc1ccc2oc(-c3ccc(NC(=O)c4ccc5c(c4)OCO5)cc3)nc2c1`, the activation factor was 0.944 and the activity change, negative = activation was 5.6% (inactive).
Regarding `Cc1ccc(C)c(NS(=O)(=O)c2ccc3[nH]c(=O)oc3c2)c1`, the activation factor came to 0.111 and the activity change, negative = activation was 88.9% (inactive).
In the same order, the values of `CCOC(=O)N1CCN(C(=O)Nc2ccc(Cl)cc2Cl)CC1` are 1.02 and -1.6% (inactive).
In the same order, the values of `COc1ccc(CN2C3CCCC2CC(NC(=O)Nc2ccccc2)C3)cc1` (centres undefined) are 4.65 and -365% (active).
In the same order, the values of `COc1cccc(C(=O)NC2CCN(C(=O)N3CCCCC3)CC2)c1` are 1.09 and -9.3% (inactive).
In the case of `COc1ccc(Cl)cc1NC(=O)CN1CCC(n2nnc3ccccc32)CC1`, the activation factor was 0.96 and the activity change, negative = activation was 4.05% (inactive).
In the same order, the values of `CCOC(=O)/C(C#N)=C\c1ccco1` are 1.12 and -11.7% (inactive).
Consider `COc1ccc(CNC(=O)Cn2cnc3c(NCc4ccccc4)ncnc32)cc1`, for which the activation factor was 1.01 and the activity change, negative = activation is -0.55% (inactive).
On to `CC1CCCC(C(=O)O)N1C(=O)CCS` (centres undefined), for which the activation factor was 0.988 and the activity change, negative = activation was 1.25% (inactive).
In the same order, the values of `Cc1cc(NC(=O)Nc2cccc(Cl)c2)n(-c2ccccc2)n1` are 1.97 and -97.1% (active).
Turning to `CN(C)S(=O)(=O)Oc1cccc(C(=O)Nc2ccc(Cl)c(Cl)c2)c1`, the activation factor was 0.948 and the activity change, negative = activation was 5.2% (inactive).
In the same order, the values of `NC1=NC2(CCCCC2)N(c2ccc(F)cc2)C(N)=N1` are 0.95 and 4.95% (inactive).
On to `FC(F)(F)c1nnc2sc(-c3cccs3)nn12`, for which the activation factor is 0.967 and the activity change, negative = activation is 3.3% (inactive).
Turning to `Cc1ccc(NC(=O)NCC2CCN(Cc3cc(C)ccc3Cl)CC2)c(C)c1`, the activation factor came to 1.87 and the activity change, negative = activation is -86.8% (active).
In the same order, the values of `Cc1cccc(-n2nnc(C(=O)NC3CCCc4ccccc43)c2N)c1` (centres undefined) are 1.01 and -1.4% (inactive).
The matching figures for `CCn1c(CNc2nc3ccccc3n2C(C)C)nc2ccccc21`: 1.97 and -97.3% (active).
In the same order, the values of `C[C@@H]1CN([C@H](C)CO)C(=O)c2cc(NC(=O)Nc3ccc(F)cc3)ccc2O[C@H]1CN(C)C(=O)Nc1ccc(C(F)(F)F)cc1` are 1.57 and -57.4% (inactive).
On to `O=C(c1ccc[nH]1)N1O[C@@H]2C=C[C@H]1C2`, for which the activation factor was determined as 0.951 and the activity change, negative = activation was 4.9% (inactive).
In the same order, the values of `O=C(NCCCn1ccnc1)Nc1cccc(Cl)c1` are 1.23 and -23.4% (inactive).
In the same order, the values of `O=C(NCC1CC1)C1CCCN(S(=O)(=O)c2ccc(-n3cnnn3)cc2)C1` (centres undefined) are 1.01 and -0.9% (inactive).
The matching figures for `O=C(Nc1ccc(Cl)cc1)NC1CCCCC1Cc1ccco1` (centres undefined): 2.11 and -111% (active).
Turning to `CCn1nccc1C(=O)Nc1ccc(Cl)c(Cl)c1`, the activation factor is 0.952 and the activity change, negative = activation is 4.85% (inactive).
The matching figures for `CCOC(=O)c1sc(NC(=O)Nc2ccccc2Cl)cc1C`: 1.89 and -89.1% (inactive).
Regarding `Cc1ccc(CNC(=O)c2cc(-c3ccccc3)nn2Cc2cc(C)no2)cc1`, the activation factor came to 2.26 and the activity change, negative = activation is -126% (active).
In the same order, the values of `CC1(C)CC(=O)C2=C(C1)N=c1s/c(=C/c3ccc(F)c(F)c3)c(=O)n1C2c1ccc(F)cc1` (centres undefined) are 0.856 and 14.4% (inactive).
With `COc1ccccc1NC(=O)c1cc(S(=O)(=O)N2CCOCC2)ccc1Cl`, the activation factor is 0.877 and the activity change, negative = activation was 12.2% (inactive).
As to `COc1ccc2[nH]c(=O)c(CN(C(C)=O)c3cccc(C)c3)cc2c1`, the activation factor came out at 0.991 and the activity change, negative = activation was 0.9% (inactive).
Consider `Fc1ccc(CNc2nc(-c3ccco3)cc(C(F)(F)F)n2)cc1`, for which the activation factor was found to be 0.991 and the activity change, negative = activation is 0.9% (inactive).
In the same order, the values of `Cc1ccc(C(=O)O)cc1S(=O)(=O)N1CCSCC1` are 0.916 and 8.35% (inactive).
Take `O=C(OCn1nnc2ccccc2c1=O)C1CCN(S(=O)(=O)c2cccs2)CC1`: the activation factor stood at 0.919 and the activity change, negative = activation was 8.05% (inactive).
`CCCCNC(=O)C1CCN(C/C(C)=C/c2ccccc2)CC1`: the activation factor stood at 1.02 and the activity change, negative = activation was -1.8% (inactive).
For the compound `CCCc1cc(=O)oc2cc3occ(C)c3cc12`, the activation factor is 0.917 and the activity change, negative = activation is 8.35% (inactive).
In the same order, the values of `C=C(C)c1cccc(C(C)(C)NC(=O)NC(c2ccccc2)c2ccc(OC)cc2)c1` (centres undefined) are 4.59 and -359% (active).
In the same order, the values of `C=CCc1cc(Cl)ccc1OC(=O)Nc1cccc(Cl)c1` are 2.05 and -105% (active).
The matching figures for `COc1ccc(OC)c(S(=O)(=O)N2CCC(C(=O)Nc3cccc(C(F)(F)F)c3)CC2)c1`: 1.61 and -60.9% (inactive).
Turning to `CCCNC(=O)c1ccccc1NC(=O)CN(c1ccccc1OCC)S(C)(=O)=O`, the activation factor came to 1.15 and the activity change, negative = activation was -15.4% (inactive).
For `CCSc1sccc1C1C(C#N)=C(N)N(c2cccnc2)C2=C1C(=O)CCC2` (centres undefined), the activation factor was 0.703 and the activity change, negative = activation is 29.8% (inactive).
The matching figures for `CC(C)S(=O)(=O)c1csc(NC(=O)Nc2ccc(Cl)cc2)c1Cl`: 2.16 and -116% (active).
Consider `O=C(Cc1ccc(Cl)cc1)Nc1cccc(S(=O)(=O)N2CCCCC2)c1`, for which the activation factor is 1.4 and the activity change, negative = activation is -40.2% (inactive).
On to `CN(CC(=O)Nc1cccc(Cl)c1)S(=O)(=O)c1ccc2[nH]c(=O)oc2c1`, for which the activation factor turned out to be 0.26 and the activity change, negative = activation is 74.1% (inactive).
In the case of `Fc1ccc2[nH]c3c(NCc4ccccc4)ncnc3c2c1`, the activation factor came out at 2.25 and the activity change, negative = activation was -125% (active).
As for `Cc1ccccc1-c1cc(C(=O)NCc2cccc(Br)c2)n(CC2CC(c3cccnc3)=NO2)n1` (centres undefined), the activation factor stood at 1.56 and the activity change, negative = activation was -55.5% (inactive).
Regarding `CCNc1nc(NC(C)(C)C)nc(SC(C(C)=O)C(C)=O)n1`, the activation factor is 1.04 and the activity change, negative = activation was -4.2% (inactive).
For the compound `Cc1ccc(NC(=O)C2CCN(C(=O)NC3CCCCC3)CC2)cc1Cl`, the activation factor came to 1.21 and the activity change, negative = activation was -20.9% (inactive).
Regarding `CC(C)(C)c1n[nH]c(=S)n(N)c1=O`, the activation factor was 1.04 and the activity change, negative = activation was -4.25% (inactive).
The matching figures for `COc1ccc(Cc2nnc(NC(=O)C3CCCO3)s2)cc1OC` (centres undefined): 1.01 and -1.15% (inactive).
Consider `COc1ccc(-n2c(COc3ccccc3)nnc2SCC(N)=O)cc1`, for which the activation factor amounted to 0.967 and the activity change, negative = activation was 3.3% (inactive).
In the case of `CCOC(=O)C1=CN(Cc2cccc(-c3ccc4c(c3)OCO4)c2)S(=O)(=O)N(C)C1C` (centres undefined), the activation factor came out at 1 and the activity change, negative = activation is -0.3% (inactive).
On to `O=C1C[C@@H]2CCN3C(=O)CCC[C@@H]([C@H]23)[C@@H]1Cc1ccccc1`, for which the activation factor amounted to 0.964 and the activity change, negative = activation is 3.55% (inactive).
In the same order, the values of `COc1ccc2[nH]c3c(c2c1)CCN1C(=O)C(CC(=O)NCCN2CCOCC2)C[C@H](C(=O)N2CCOCC2)[C@@]31CCC1CCCC1` (some centres undefined) are 1.04 and -4.1% (inactive).
The matching figures for `O=C(Nc1cccc(Cl)c1)N1CCCC1`: 1.09 and -8.6% (inactive).
As for `Cc1cc(Cl)ccc1NC(=S)NCCC(c1ccccc1)c1ccccc1`, the activation factor was determined as 2.05 and the activity change, negative = activation is -105% (active).
For `Cc1ccc(S(=O)(=O)C2CCOC2=O)cc1` (centres undefined), the activation factor amounted to 0.793 and the activity change, negative = activation is 20.7% (inactive).
The matching figures for `COC(=O)c1ccccc1NC(=O)CN(CCc1ccccc1)S(C)(=O)=O`: 1.04 and -3.75% (inactive).
With `C#CCOCCOCCOCCNc1nc(N2CCN(C(=O)CCCCCCCCCCNC(=O)[C@H]([C@@H](C)CC)n3cc(CCCCN=C(N)N)nn3)CC2)nc(N2CCN(C(=O)CCCCCCCCCCNC(=O)[C@@H]([C@H](C)O)n3cc(C)nn3)CC2)n1`, the activation factor is 14.6 and the activity change, negative = activation was -1360% (active).
As to `CCCCNC(=O)C(C1CCCCC1)N(CCN(C)C)C(=O)CCCN1C(=O)NC(c2ccc(-c3ccccc3)cc2)C(C(=O)OCc2ccccc2)=C1C` (centres undefined), the activation factor was 2.49 and the activity change, negative = activation is -148% (active).
The matching figures for `NS(=O)(=O)c1ccc(N2N=C(c3ccccc3)CC2c2ccccc2)cc1` (centres undefined): 1.6 and -59.6% (inactive).
With `CCSc1nc(N)c2c(C)c(C)sc2n1`, the activation factor stood at 1.11 and the activity change, negative = activation was -10.9% (inactive).
Turning to `S=C(Nc1ccc(Br)cc1)NC1CCCCC1`, the activation factor is 1.71 and the activity change, negative = activation was -70.7% (inactive).
In the same order, the values of `CC(Sc1ccc(Cl)cc1)C(=O)Nc1ccc(S(=O)(=O)N2CCOCC2)cc1` (centres undefined) are 1.07 and -7.35% (inactive).
In the same order, the values of `O=C(Nc1ccc(Cl)c(C(F)(F)F)c1)NC1CC2CCCC(C1)N2Cc1ccccc1` (centres undefined) are 7.69 and -669% (active).
In the same order, the values of `COc1ccc(Nc2nc(-c3cccs3)cs2)cc1` are 0.881 and 11.9% (inactive).
Consider `CC(NC(=S)NC1CCC(C(C)(C)C)CC1)c1ccccc1` (centres undefined), for which the activation factor was determined as 1.7 and the activity change, negative = activation is -69.9% (inactive).
As to `C[C@H]1CN([C@@H](C)CO)C(=O)c2cc(NC(=O)NC3CCCCC3)ccc2O[C@H]1CN(C)C(=O)Nc1ccc(C(F)(F)F)cc1`, the activation factor was determined as 1.58 and the activity change, negative = activation was -58.1% (inactive).
In the case of `Cc1cc(C)cc(NC(=O)NCC2CCN(Cc3cc(C)ccc3C)CC2)c1`, the activation factor was determined as 2.32 and the activity change, negative = activation was -132% (active).
Turning to `COc1ccc(CN(C(=O)c2ccco2)C2CC(C)N(C)CC2C)cc1` (centres undefined), the activation factor amounted to 0.982 and the activity change, negative = activation was 1.75% (inactive).
For `Nc1ncnc2c1ncn2[C@@H]1O[C@H](CNC(=O)[C@@H](N)CO)[C@@H](O)[C@H]1O`, the activation factor was determined as 0.992 and the activity change, negative = activation is 0.75% (inactive).
The matching figures for `CCN(CC)S(=O)(=O)c1ccc(Cl)c(C(=O)Oc2cccnc2)c1`: 0.919 and 8.05% (inactive).
In the same order, the values of `CCOc1ccccc1N(CC(=O)NC1CCCCC1)S(C)(=O)=O` are 0.972 and 2.85% (inactive).
On to `CCOC(=O)C1C(=O)NC(N2CCCCC2)=NC1C(C)C` (centres undefined), for which the activation factor was 0.936 and the activity change, negative = activation is 6.4% (inactive).
Take `Cc1cccc(CN2CCC(CNC(=O)Nc3ccc(F)c(Cl)c3)CC2)c1`: the activation factor was 2.15 and the activity change, negative = activation is -115% (active).
In the same order, the values of `NC(=O)CSCc1cccc(Br)c1` are 1.01 and -0.9% (inactive).
With `O=C(Nc1ccccc1)Nc1nc(-c2ccc(F)cc2)cs1`, the activation factor turned out to be 1.62 and the activity change, negative = activation is -62.5% (inactive).
Take `COc1ccc(NC(=O)Nc2ccc3c(c2)N(C)C(=O)CS3)cc1Cl`: the activation factor came to 1.91 and the activity change, negative = activation is -90.9% (inactive).
In the case of `CC(C)N(C(=O)[C@H]1C[C@H](CC(=O)NCCCn2ccnc2)C(=O)N2CCc3c([nH]c4cc(CCC(=O)N(C)C)ccc34)[C@]12C)C(C)C`, the activation factor was found to be 0.995 and the activity change, negative = activation was 0.5% (inactive).
The matching figures for `O=C(CN1N=C(C(F)(F)F)CC1(O)c1ccc([N+](=O)[O-])cc1)c1ccccc1` (centres undefined): 1.07 and -7.45% (inactive).
The matching figures for `NC(=O)C1CCN(CC(=O)Nc2ccccn2)CC1`: 0.922 and 7.8% (inactive).
The matching figures for `Cc1cc(Cn2nc(-c3ccccc3)cc2C(=O)NCc2cccc(C(F)(F)F)c2)on1`: 2.25 and -125% (active).
Take `COc1ccc(C(=O)CSc2nnnn2Cc2ccccc2)cc1`: the activation factor was 0.953 and the activity change, negative = activation is 4.7% (inactive).
In the case of `COc1ccc(C2C(C(=O)N3CCCC3)c3cc(OC)c(OC)cc3C(=O)N2C)cc1` (centres undefined), the activation factor came out at 0.989 and the activity change, negative = activation is 1.1% (inactive).
The matching figures for `O=C(Nc1ccc(OC(F)F)cc1)Nc1cccc(C(F)(F)F)c1`: 1.99 and -99.2% (active).
